In the first test the target is SLC22A8. Kind of test: pooled miR-30 sensor sort-seq; sequence = guide strand. As to conditions: shRNA.
For TTCCACATTCAAGATGACGGTG, the sensor-assay potency score (higher = more potent) was -0.373. Sequence TTTGTTGGAGTTGCACACCAAG gave a sensor-assay potency score (higher = more potent) of -1.22. TAATTCACTTGTGTAGAGGAAG returned a sensor-assay potency score (higher = more potent) of -0.618. With TTGAGTTTGAGCTCCTCCAAGC, the sensor-assay potency score (higher = more potent) is -1.05. TTGAAGACAGCCACCCGCCGGA displayed a sensor-assay potency score (higher = more potent) of -0.0956. TTCTTCCACACCCATAGCCAAA had a sensor-assay potency score (higher = more potent) of -1.71. With TATAGTAGGCAAAACCGGTAGC, the sensor-assay potency score (higher = more potent) worked out at 0.235. On the same count and under the same terms, with AACTATAGTAGGCAAAACCGGT the figure was -1.07. As for TTGCACACCAAGTCCCACTCTG, the sensor-assay potency score (higher = more potent) came out at 0.471. Same read-out and setting: with TCTGTCACAATGGAGTCCTTGG the figure was -1.04; with TTTCCAGACAAGACCAACCAGC, -0.636; with TTCACTTGTGTAGAGGAAGAGG, -0.683.

A further test has as its target SLC23A2. The description is as above. As to conditions: shRNA.
Sequence TTCTGTCTGAGGTAACTTGGAA registered a sensor-assay potency score (higher = more potent) of -0.6.

On to TATAAATCATGTCTGATCGCTG, for which the sensor-assay potency score (higher = more potent) is 0.473.

In turn, TATGGAACCTTAAACCACGGGG yielded a sensor-assay potency score (higher = more potent) of -0.198.

As to TTCCGTAGTGTAGATCGCCATG, the sensor-assay potency score (higher = more potent) is -1.38. For TTCTTGGATTTATAAATCGGGA, the sensor-assay potency score (higher = more potent) is -1.08. Consider TTCAACACTTGATCGATTCCTG, for which the sensor-assay potency score (higher = more potent) was found to be 0.272. For TATGCCATCAAGAACACAGGAG, the sensor-assay potency score (higher = more potent) is 0.397. On to TAAATCATGTCTGATCGCTGGG, for which the sensor-assay potency score (higher = more potent) was 0.763. The sequence TAATACTAGGAATATTGTCAGC came in with a sensor-assay potency score (higher = more potent) of -0.987. TAAATCAATGAACTGCAGGTTA yielded a sensor-assay potency score (higher = more potent) of 0.267.

TTGTCTGTAGCAAAGTAGTGAT: the sensor-assay potency score (higher = more potent) was -0.911. The same measure, in the same setting: the result for TTCTGTTGAACTTCCAGCCTCC reads 0.654.

The target in another test is SLC25A18. The test is described as above. As to conditions: shRNA.
For TCGAGTTTTCAGAACATCTAGA, the sensor-assay potency score (higher = more potent) was -0.0433. The sequence TTAAAATACAGAAACAACCCTT yielded a sensor-assay potency score (higher = more potent) of 0.611. On the same count and under the same terms, the result for TTCTATTGTGACTACCTGTTAA reads -0.81; that for TTTCAGAACATCTAGAGGCGTC, 0.0336; that for TCAAACTAGGTGCTGACTCTGA, -0.384. In the case of TAAAATACAGAAACAACCCTTC, the sensor-assay potency score (higher = more potent) came out at 0.73. The sequence TTGGTCTCAAACTAGGTGCTGA came in with a sensor-assay potency score (higher = more potent) of -0.0245. For the sequence TTCGAGTTTTCAGAACATCTAG, the sensor-assay potency score (higher = more potent) is -0.224. Same read-out and setting: the result for TTAACAATGCTAAATCCTCAAG reads -1.35; that for TTAAGGTTGGCAAACAGTGGGA, -0.285; that for TGAGGTAGCACTACAACGCAGA, -0.364. TTGAGGTAGCACTACAACGCAG registered a sensor-assay potency score (higher = more potent) of -1.18.

These data come from the OligoGym collection.
Further: reference of the scale not given here.
